Shown are actives, neighbours in structure and some others; about 0.9% of the full set was active somewhere.
PPARg SRC-2 ag – agonists of PPARg-SRC-2 recruitment, primary screen, biochemical, HTS. Peroxisome proliferator-activated receptor gamma (Homo sapiens), P37231. PPARgamma LBD-SRC-2 recruitment. activation, % at 8 µM. 0.34% of 200,000 active; in the data active = activation above about 22%;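 note: 0% = vehicle and 100% = reference agonist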
Target sequence (P37231 whole entry, looked up, the tested form may be a part): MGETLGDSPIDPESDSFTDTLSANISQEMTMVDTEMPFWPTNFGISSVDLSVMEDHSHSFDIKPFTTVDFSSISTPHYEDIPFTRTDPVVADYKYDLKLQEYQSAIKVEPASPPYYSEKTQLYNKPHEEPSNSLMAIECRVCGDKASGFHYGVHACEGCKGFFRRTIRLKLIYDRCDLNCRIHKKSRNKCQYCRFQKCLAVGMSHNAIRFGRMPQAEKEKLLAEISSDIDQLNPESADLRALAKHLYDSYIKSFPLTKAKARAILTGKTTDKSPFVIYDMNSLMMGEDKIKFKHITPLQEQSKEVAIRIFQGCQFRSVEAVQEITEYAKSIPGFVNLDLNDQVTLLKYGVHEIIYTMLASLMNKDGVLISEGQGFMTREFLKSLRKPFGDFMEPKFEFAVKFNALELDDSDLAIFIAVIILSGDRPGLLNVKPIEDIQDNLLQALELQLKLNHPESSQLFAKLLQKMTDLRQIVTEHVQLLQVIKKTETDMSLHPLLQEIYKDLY
SRC1 TRFRET art – TR-FRET detection interference compounds, primary screen, artefact control for PPARgamma SRC-1 recruitment agonists, biochemical, TR-FRET emission ratio | TR-FRET detection artefact counter-screen; stronger effect = higher value | TR-FRET ratio at 8 µM | 0.34% of 99,000 active; in the data active = TR-FRET ratio above about 2300
SRC2 TRFRET art – TR-FRET signal artefacts, primary screen, artefact control for PPARgamma SRC-2 agonist project, biochemical; 0.4% of 200,000 active; TR-FRET artefact counter-screen; stronger effect = higher value; TR-FRET ratio at 8 µM
SRC3 TRFRET art – TR-FRET detection interference compounds, artefact control for PPARgamma SRC-3 recruitment agonists, biochemical, TR-FRET ratio | TR-FRET artefact counter-screen, PPARgamma/SRC-3 format; stronger effect = higher value | TR-FRET ratio at 8 µM | 0.39% of 99,000 active
PPARg SRC-3 ag – PPARgamma agonists recruiting SRC-3 coactivator, primary screen, biochemical; Peroxisome proliferator-activated receptor gamma (Homo sapiens), P37231; biochemical PPARgamma/SRC-3 coactivator recruitment assay; activation, % at 8 µM; 0.26% of 200,000 active; AID 731, 2007; in the data active = activation above about 23%;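 note: 0% = DMSO and 100% = reference agonist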
PPARg SRC-1 ag – PPARgamma agonists recruiting SRC-1 coactivator, primary screen, biochemical | Peroxisome proliferator-activated receptor gamma (Homo sapiens), P37231 | PPARgamma-SRC-1 coactivator recruitment biochemical assay | activation, % at 8 µM | 0.41% of 200,000 active | AID 631, 2007; in the data active = activation above about 19%;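 note: 0% = DMSO and 100% = reference agonist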
PPARg SRC2 conf – agonists of PPARgamma SRC-2 coactivator recruitment, confirmation, biochemical, HTS; shares compounds with PPARg SRC-3 ag; biochemical SRC-2 recruitment by PPARgamma; activation, % at 8 µM; 52% of 790 active; in the data active = activation above about 22%;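 note: 0% = vehicle alone and 100% = reference agonist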
PPARg SRC1 conf – PPARgamma agonists recruiting SRC-1 coactivator, confirmation, biochemical; shares compounds with PPARg SRC-3 ag; AID 1300, 2008; activation, % at 8 µM; PPARgamma–SRC-1 coactivator recruitment biochemical assay; 43% of 790 active; in the data active = activation above about 20%;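 note: 0% = vehicle wells and 100% = reference agonist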
PPARg SRC3 conf – PPARgamma-driven SRC-3 coactivator recruitment agonists, confirmation, biochemical; shares compounds with PPARg SRC-3 ag; biochemical PPARgamma-SRC-3 coactivator recruitment, agonist mode; activation, % at 8 µM; 29% of 790 active; AID 1301, 2008; in the data active = activation above about 24%;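 note: 0% = vehicle wells and 100% = reference agonist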
The depositor's hits bear a star; / = no result given. Cut-off read from the data, not from the text of the source, unless noted: active = TR-FRET ratio above about 2000; inactive = the rest.

SMILES	PPARg SRC-2 ag	SRC1 TRFRET art	SRC2 TRFRET art	SRC3 TRFRET art	PPARg SRC-3 ag	PPARg SRC-1 ag	PPARg SRC2 conf	PPARg SRC1 conf	PPARg SRC3 conf
O=C(O)CSc1nc(-c2ccccc2)nc2c1oc1ccccc12	3.2	/	1647	/	11.6	8.2	/	/	/
CC(C)c1ccc(N(C(=O)c2csnn2)C(C(=O)NC(C)(C)C)c2ccncc2)cc1 (stereo not drawn)	-1.1	/	1233	/	-6.8	-3.1	/	/	/
Cc1cc(C)c(C(=O)COC(=O)[C@H](C)Nc2ccc(C(F)(F)F)cc2[N+](=O)[O-])c(C)c1	12.6	/	1581	/	9.3	7.4	/	/	/
Cc1ccc2nc(N3CCN(S(=O)(=O)c4ccc(C)c(Cl)c4)CC3)c(C#N)cc2c1	5.5	/	1637	/	29.0*	21.7*	9.1	5.9	3.5
COC(=O)CN(n1cnnc1)S(=O)(=O)c1ccc(C)cc1	4.5	/	1568	/	-5.3	-0.1	/	/	/
CCN(CC)c1ccc(/C=C2/C(=O)ON=C2C)cc1	11.4	2156	1519	1737	25.9*	18.0	15.2	10.8	14.1
O=C(Nc1nc(-c2cccs2)c(C(=O)C(F)(F)F)s1)c1ccco1	60.7*	3540*	3022*	3363*	37.0*	41.4*	37.0*	21.8*	25.0*
CS(=O)(=O)c1ccccc1-c1nnc(-c2ccc(Cl)cc2)o1	-2.8	1928	1576	1694	1.5	0.7	/	/	/
COc1ccccc1CNC(=O)CSc1cc(=O)n(C)c2ccccc12	25.1*	2191	2116*	1939	10.3	22.4*	6.6	8.6	5.0
Clc1cccc(-c2ccc(C=Nc3ccc(N4CCOCC4)cc3)o2)c1	26.4*	2263	2011*	1975	14.0	27.5*	34.6*	25.5*	20.9
CC[n+]1ccccc1/C=C/c1ccc(N(C)C)cc1	6.0	2025	1570	1475	4.5	-3.0	/	/	/
O=C(O)c1cccc(Cn2cc(Br)cn2)c1	-3.5	/	1318	/	-5.0	-3.1	/	/	/
CC(=O)c1sc(Nc2ccccn2)nc1C	48.2*	/	2724*	/	73.8*	53.2*	37.5*	25.0*	26.2*
CCCSc1nc2c(c(=O)[nH]c(=O)n2C)n1C	9.8	/	1609	/	15.1	21.4*	0.6	0.5	0.7
CC(=O)c1sc(NC(=O)C2COc3ccccc3O2)nc1C (stereo not drawn)	27.2*	/	2016*	/	28.3*	20.3*	24.4*	15.3	14.4
O=C(N/N=C1/CCCc2ccccc21)C(c1ccccc1)c1ccccc1	0.7	/	1623	/	6.2	-0.3	/	/	/
CCC(=O)Nc1c(C)nn(C(=O)CC)c1C	-6.9	/	1485	/	0.9	-4.1	/	/	/
COc1cc(C(=O)NCCC(C)C)ccc1OCc1ccc(Cl)cc1Cl	14.5	1879	1605	1559	46.5*	48.0*	17.8	45.4*	38.1*
COc1cccc(-c2nnc3sc(-c4ccccc4)nn23)c1	9.1	1880	1625	1488	0.1	5.6	/	/	/
CC(C)Oc1ccc(C(=O)Nc2ccc([N+](=O)[O-])cc2)cc1	1.4	1829	1735	1715	-0.4	6.0	/	/	/
COc1ccc(C2=NN(C(N)=S)C(c3ccccc3)C2)cc1 (stereo not drawn)	53.3*	3172*	2602*	3054*	29.1*	57.4*	58.7*	48.1*	41.1*
O=[N+]([O-])c1ccc(N/N=C/c2c[nH]c3ccccc23)cc1	12.1	/	1738	/	6.4	-1.1	/	/	/
COc1cc(-c2nnc(SCC(=O)N3c4ccccc4Sc4ccccc43)o2)cc(OC)c1OC	-2.8	/	1583	/	6.8	1.5	/	/	/
C(=N\Nc1nc2ccccc2[nH]1)/c1ccc2c(c1)OCO2	4.8	2193	2021*	1932	10.4	21.7*	12.0	17.2	8.9
O=C(CSc1nnc(-c2cccs2)n1-c1ccccc1)Nc1ccccc1	63.6*	/	1837	/	31.4*	45.5*	19.8	16.7	9.1
SMILES	PPARg SRC-2 ag	SRC1 TRFRET art	SRC2 TRFRET art	SRC3 TRFRET art	PPARg SRC-3 ag	PPARg SRC-1 ag	PPARg SRC2 conf	PPARg SRC1 conf	PPARg SRC3 conf
S=c1[nH]cnc2sc(-c3ccccc3)cc12	51.7*	3261*	2602*	2631*	30.1*	46.4*	33.0*	22.2*	20.7
Cc1[nH]c(=S)c(C#N)c2c1CCCC2	-1.7	1916	1539	1735	8.6	5.1	/	/	/
COc1nc2ccc(C)cc2cc1-c1noc(-c2cccnc2)n1	-1.0	/	1736	/	8.9	-0.9	/	/	/
Cc1ccc(C)c(SCC(=O)NCc2ccco2)c1	10.6	/	1634	/	-0.1	-2.0	/	/	/
O=C(O)C1CCN(S(=O)(=O)c2ccc(Oc3ccccc3)cc2)CC1	3.3	/	1654	/	-2.5	-2.5	/	/	/
N#Cc1ccsc1NC(=O)CN1CCN(S(=O)(=O)c2ccc3ccccc3c2)CC1	27.8*	2399*	2346*	2536*	8.0	18.6	11.2	9.9	5.5
O=c1oc(-c2ccccc2F)nc2c1cnn2-c1ccccc1	18.4	/	1482	/	23.6	22.9*	14.0	24.5*	27.3*
COc1ccc(C2C(C(=O)c3ccco3)=C(O)C(=O)N2c2nnc(C)s2)cc1 (stereo not drawn)	17.6	2503*	2089*	2261*	20.8	25.4*	30.9*	25.0*	16.7
Cc1sc(NC(=O)Cc2ccc3c(c2)OCO3)nc1-c1ccc2c(c1)CCN2C(=O)c1cccc(F)c1	7.0	1641	1658	1615	1.6	-1.2	/	/	/
COc1ccc2nc(SCc3cccnc3)c(C#N)cc2c1	9.4	/	1517	/	69.2*	82.6*	53.0*	42.0*	33.1*
CCOC(=O)Nc1ccccc1C(=O)Nc1cc(C)cc(C)c1	4.5	1754	1463	1456	5.7	-0.9	/	/	/
COc1ccc(CC(=O)NCc2nnc(SCCOc3ccccc3)n2C)cc1	10.1	/	1523	/	3.1	18.8*	3.2	1.5	1.6

Screening data: PubChem BioAssay, The Scripps Research Institute Molecular Screening Center
